Assay outcomes as filed in PubChem.
A selection: hits, their analogues and other compounds. The true share with any hit is near 14%.
4MU fluor – 4-MU region autofluorescence; compound autofluorescence, 340/450 nm, 4-MU equivalents; active compounds read high; max dye-equivalent concentration, M; 59,000 tested, 11% active; AID 589; in the data active means max dye-equivalent concentration above about 10 nM; inconclusive means mostly about 1.1 nM to 9.6 nM
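Intrinsic fluorescence at 340/450 nm (ex/em) was read after 15 min at room temperature in pH 8.0, 100 mM Tris. Each compound concentration expressed as 4-MU-equivalent concentration from a six-point 4-MU standard series on each plate.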
HADH2 inhib – blocks human hydroxyacyl-CoA dehydrogenase type II. recombinant HADH2, NADH fluorescence, beta-hydroxybutyryl-CoA. Potency, µM (highest dose often 57.1 µM), usual class: inhibitors. 73,000 tested, 3.4% active. AID 886; further: nearly all actives have a fitted effect of over 60% in size
Target sequence (Q99714 whole entry, looked up, one chain of several): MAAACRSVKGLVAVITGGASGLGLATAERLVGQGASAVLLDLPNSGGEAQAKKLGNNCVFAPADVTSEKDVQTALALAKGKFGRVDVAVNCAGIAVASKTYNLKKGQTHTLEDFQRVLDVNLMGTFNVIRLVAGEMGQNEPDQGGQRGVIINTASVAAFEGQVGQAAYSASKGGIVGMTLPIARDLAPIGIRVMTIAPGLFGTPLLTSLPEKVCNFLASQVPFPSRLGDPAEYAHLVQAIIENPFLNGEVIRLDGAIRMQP
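E. coli-expressed His-tagged HADH2 tested at 20 nM in alkaline Tris buffer (pH 9.0); oxidation of 90 uM beta-hydroxybutyryl-CoA with 1 mM NAD+ tracked fluorimetrically for 4 min.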
AID923 – qHTS Assay for Allosteric/Competitive Inhibitors of Caspase-1: Spectroscopic Profiling in AFC Spectral Region; compound fluorescence, AFC spectral region (405/520 nm); Potency, µM (top dose mostly 57.5 µM), actives largely listed as activators; 75,000 tested, 1.1% active
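Compound autofluorescence profiled at 405 nm ex/520 nm em during kinetic caspase 1 run (50 nM enzyme, 5 uM Ac-WEHD-AFC, HEPES pH 7.5, 10 mM DTT). Titration up to 57 uM; baseline from regression intercept, normalized to AFC standard curve.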
HSD17B inhib – inhibitors of human HSD17B10 dehydrogenase; Q99714; recombinant HSD17B10, NADH fluorescence kinetic; Potency, µM (highest dose often 57.1 µM), actives largely listed as inhibitors; 75,000 tested, 7.6% active;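 further: the protocol describes HADH2 (HSD17B10) and not the HSD17B4 of the title; nearly all actives have a fitted effect of over 70% in size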
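His-tagged E. coli-expressed HADH2 at 20 nM in 100 mM Tris-HCl pH 9.0 with 0.01 % Tween-20, preincubated 15 min with compound at room temperature. Reaction with 1 mM NAD+ and 90 uM beta-hydroxybutyryl coenzyme A; NADH fluorescence (360/450 nm) read kinetically over 4 min, last minus first point.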
A350 fluor – A350 region autofluorescence; max dye-equivalent concentration, M; 59,000 tested, 11% active; Compound autofluorescence, 340/450 nm, Alexa 350 dye-equivalents; active compounds read high; AID 590; in the data active means max dye-equivalent concentration above about 10 nM; inconclusive means mostly about 1.1 nM to 9.6 nM
CRE-bla Fsk – alters forskolin-stimulated CRE reporter signaling in CHO cells. CHO CRE-bla reporter (cAMP response element driving beta-lactamase), forskolin EC10, beta-lactamase ratio. Potency, µM (highest dose often 38.2 µM), usual class: activators. 71,000 tested, 2.5% active; active means well fitted activation curve with a large enough effect in the signal ratio, with a control signal flat, not every such curve was filed as active; inconclusive means small, poorly fitted or top-dose-only effect, or effect the other way, or a change in a side signal; the % refers to the signal ratio
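Using CellSensor CRE-bla CHO cells in Opti-MEM with 0.5% dialyzed FBS, compounds were titrated with EC10 NKH 477 for 3 h at 37 °C. CCF4 ratio (460/530 nm) gave %Activity; AC50 derived.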
Numbers stand for hits; [ ] = dose if it differs, or a comment. Unless noted, the call rests on the fitted dose curve; in most records, active means well fitted curve in the direction sought with a large enough effect; inconclusive means small, poorly fitted or top-dose-only effect, or another doubt; inactive means no such curve, though single readings can be large; an effect the other way counts as inactive or inconclusive.

Screening Cc1ccc(/C=c2\sc3nc(-c4ccccc4Br)nn3c2=O)o1 returned 4MU fluor inactive, HADH2 inhib inactive, AID923 inactive, HSD17B inhib inactive, A350 fluor inconclusive and CRE-bla Fsk inactive.
For COc1ccc(-c2nc(C#N)c(NCC3CCCO3)o2)cc1 (configuration not stated) the results were 4MU fluor inconclusive, HADH2 inhib 31.6µM, AID923 inactive, HSD17B inhib 25.1µM, A350 fluor 1.19e-08M and CRE-bla Fsk inactive.
For CC(=O)NCCNc1ccnc(-c2ccccc2C)n1 the results were 4MU fluor inactive, HADH2 inhib inactive, AID923 inactive, HSD17B inhib inconclusive, A350 fluor inactive and CRE-bla Fsk inactive.
Screening CCc1ccc(NC(=O)c2cc(-c3ccc(OC)cc3)on2)cc1 returned 4MU fluor inactive, HADH2 inhib inconclusive, AID923 inactive, HSD17B inhib 25µM, A350 fluor inconclusive and CRE-bla Fsk inconclusive.
`CC(NC(=O)Cc1ccccc1)c1nc2ccccc2[nH]1` (configuration not stated) gave HADH2 inhib inactive, AID923 inactive, HSD17B inhib inactive and CRE-bla Fsk inactive.
COc1ncnc2c1N[C@@](C)(O)c1c(F)c(F)c(F)c(F)c1S2 was read as 4MU fluor 1.89e-07M, HADH2 inhib inactive, AID923 inactive, HSD17B inhib inconclusive, A350 fluor 2.53e-07M and CRE-bla Fsk inconclusive.
Screening CC(C)NC(=O)N1CC2(CCN(C(=O)c3cccn3C)CC2)C1 returned 4MU fluor inactive, HADH2 inhib inactive, AID923 inactive, HSD17B inhib inactive, A350 fluor inactive and CRE-bla Fsk inactive.
Cc1nc2oc3c(NCc4ccccn4)ncnc3c2c2c1COC(C)(C)C2 was read as 4MU fluor inconclusive, HADH2 inhib inconclusive, AID923 inactive, HSD17B inhib 31.6µM, A350 fluor inconclusive and CRE-bla Fsk inconclusive.
For CCOC(=O)C1=C(C)Nc2nc3ccccc3n2C1c1ccncc1 (configuration not stated) the results were 4MU fluor 1.43e-08M, HADH2 inhib inactive, AID923 inactive, HSD17B inhib inactive, A350 fluor 1.67e-08M and CRE-bla Fsk inactive.
Screening COc1ccc2nccc(SCC(=O)O)c2c1 returned 4MU fluor inactive, HADH2 inhib inactive[11.4 µM], AID923 inactive[11.5 µM], HSD17B inhib inactive[11.4 µM], A350 fluor inactive and CRE-bla Fsk inactive[7.6 µM].
For O=C1c2ccccc2NC(c2ccco2)N1O (configuration not stated) the results were HADH2 inhib inactive, AID923 inactive, HSD17B inhib inactive and CRE-bla Fsk inactive.
Cc1c(C(=O)N2CCCCC2)oc2ccc(S(=O)(=O)N3CC(C)CC(C)C3)cc12 (configuration not stated) was read as 4MU fluor inactive, HADH2 inhib inactive, AID923 inactive, HSD17B inhib inactive, A350 fluor inactive and CRE-bla Fsk inactive.
Screening C[C@@](N)(C(=O)O)c1ccc(S(=O)(=O)O)cc1 returned HADH2 inhib inactive, AID923 inactive, HSD17B inhib inactive and CRE-bla Fsk inconclusive.
CC(=O)Oc1ccc2c(c1)CCC1C2CC[C@]2(C)C(OC(C)=O)CCC12 (some centres not stated) was read as AID923 inactive and HSD17B inhib inactive.
`NC(=S)NNC(N)=S` gave HADH2 inhib inconclusive, AID923 inactive, HSD17B inhib inactive and CRE-bla Fsk inactive.
`CCCCCSc1nc2c(c(=O)[nH]c(=O)n2C)n1C(C)C` gave HADH2 inhib inactive, AID923 inactive, HSD17B inhib inactive and CRE-bla Fsk 10µM.
`C=CCn1cnc2c(c1=O)c1nc3ccccc3nc1n2/N=C/c1ccccn1` gave 4MU fluor 1.5e-07M, HADH2 inhib 32µM, AID923 inactive, HSD17B inhib inconclusive, A350 fluor 1.8e-07M and CRE-bla Fsk 2.5µM.
For CCOC(=O)N1CCN(c2ncnc3c2[nH]c2ccc(OC)cc23)CC1 the results were 4MU fluor 1.43e-07M and A350 fluor 1.62e-07M.
